Compound activity deposited in PubChem by The Scripps Research Institute Molecular Screening Center.
Shown are actives, neighbours in structure and some others; about 4.8% of the full set was active somewhere.
hgDAF-12 ag = activates the H. glycines DAF-12 receptor ligand-binding domain. activation, % at 6.8 µM. AID 687014. HEK293 GAL4-hgDAF12 UAS-luciferase reporter, agonist luminescence; normalized to butyrate control. 1.8% of 370,000 active;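 active = activation above a cutoff set at the mean of all screened compounds plus 3 SD, cut at about 10% in these data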;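 also: 0% = DMSO wells and 100% = sodium butyrate wells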
ssDAF12 agonist = activators of S. stercoralis DAF-12 nuclear receptor; AID 652126; 1% of 370,000 active; HEK293 ssDAF-12/GRIP1 lit1-tk-luc reporter, luminescence; % of 3 µM dafachronic acid response; activation, % at 6.8 µM;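 active = activation above the mean over all tested compounds plus 3 SD, cut at about 0.9% in these data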;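 also: 0% = DMSO-only wells and 100% = 3 µM delta7-dafachronic acid wells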
DAX1 inh-1 = DAX1 (NR0B1) inhibition, primary screen; HEK293T StAR-luciferase reporter, SF-1/DAX-1 repression relief; inhibition, % at 6.8 µM; 1.1% of 370,000 active; AID 652010;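 active = inhibition above the mean over all tested compounds plus 3 SD, cut at about 3.6% in these data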;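 also: 0% = DAX-1 cells with DMSO and 100% = cells lacking DAX-1 with DMSO; higher inhibition means more luminescence from relief of DAX-1 repression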
DAX1 inh-2 = inhibits human nuclear receptor DAX1; inhibition, % at 6.75 µM; AID 504766; 0.99% of 340,000 active; HEK293 Gal4-DAX1 luciferase reporter, luminescence;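 active = inhibition above the mean over all tested compounds plus 3 SD, cut at about 4.2% in these data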;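 also: 0% = DAX1-transfected cells with DMSO and 100% = empty-vector control cells with DMSO; inhibition shows as a rise in luminescence from relieved DAX1 repression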
Target sequence (P51843 207-470 limits assumed): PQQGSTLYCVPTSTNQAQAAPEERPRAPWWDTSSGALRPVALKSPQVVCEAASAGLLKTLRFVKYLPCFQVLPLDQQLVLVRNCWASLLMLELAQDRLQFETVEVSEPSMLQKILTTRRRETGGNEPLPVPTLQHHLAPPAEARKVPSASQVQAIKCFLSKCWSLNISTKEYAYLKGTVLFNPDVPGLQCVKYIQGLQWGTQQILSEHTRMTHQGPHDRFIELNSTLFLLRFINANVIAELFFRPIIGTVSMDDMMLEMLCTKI
hcDAF-12 act = activators of H. contortus DAF-12 nuclear receptor; HEK293 hcDAF-12 lit1-tk-luc reporter, luminescence; 0% DMSO, 100% Δ7-dafachronic acid; activation, % at 6.8 µM; 1.4% of 370,000 active;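 active = activation above the mean of all tested compounds plus 3 SD, cut at about 5.5% in these data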;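 also: 100% = response to 3 µM Δ7-dafachronic acid high control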
SMARCA2 activ = activators of SMARCA2 function; MG213 cells, MMTV-luciferase reporter, dexamethasone, overnight; AID 652017; activation, % at 9.1 µM; 1% of 370,000 active; in the data active = activation above about 7.8%;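 also: 0% = vehicle wells and 100% = reference activator wells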
SMARCA2 act conf = confirmation of SMARCA2 (BRM) function activators. shares compounds with SMARCA2 activ. MG213 cells, MMTV-luciferase with dexamethasone, luminescence, overnight; MG213 cells expressing E1A, Rb sequestered; DMSO wells 0%, reference activator 100%. activation, % at 9.1 µM. 30% of 3,500 active;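 active = activation above its plate's cutoff, the mean activation of tested wells plus 3 SD, cut at about 7.9% in these data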
GAL4-VP16 Luc = GAL4-VP16 reporter activation counter-screen; shares compounds with SMARCA2 activ; HEK293 GAL4-VP16 pG5luc reporter, luciferase luminescence; scaled: DMSO wells 0%, SAHA wells 100%; activation, % at 9.1 µM; 41% of 3,500 active;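 active = activation above the solvent-only control well mean plus 3 SD, averaged across control plates, cut at about 5.2% in these data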
* marks the source's active call; other numbers are inactive results; . = no result given.

SMILES | hgDAF-12 ag | ssDAF12 agonist | DAX1 inh-1 | DAX1 inh-2 | hcDAF-12 act | SMARCA2 activ | SMARCA2 act conf | GAL4-VP16 Luc
O=C(O)c1ccc(-c2noc(-c3cccc(F)c3)n2)cc1 | 6 | -1 | 2 | 2 | 0 | 4 | . | .
Cc1cccc(/C=N/NC(=O)c2cc(-c3cccnc3)nc3c2c(C)nn3-c2ccccc2)c1 | -2 | -2 | 0 | -1 | 0 | -2 | . | .
Cc1ccc(NC(=O)Cn2nnc(-c3ccccc3NC(=O)c3cccs3)n2)cc1 | 0 | -2 | -2 | -3 | 0 | -4 | . | .
CCCc1nc2cc(C)c(Br)c(C)n2c1Cc1ccc(OC)cc1C | 3 | 0 | -2 | . | 3 | -4 | . | .
COc1cc(OC)c(-c2nn3c(C4CCCCC4)nnc3s2)cc1OC | -7 | -2 | -1 | -1 | -3 | 8.3* | 0 | 2
CC(C)NC(=O)C1(C#N)C=C1c1ccccc1 (configuration not stated) | -4 | -1 | -2 | . | -3 | 9.4* | 3 | -1
O=C(CC1CC2CCC1C2)NC1CCCCCCC1 (configuration not stated) | 10 | -1 | 0 | 1 | 0 | 9.5* | 5 | 4
O=[N+]([O-])c1ccc(N2CCN(c3ccccc3O)CC2)c(Cl)c1 | 4 | -2 | -1 | -1 | -1 | -5 | . | .
O=C(NCc1ccccn1)/C(=C/c1ccco1)NC(=O)c1ccccc1 | -1 | -1 | 0 | 0 | -1 | 1 | . | .
Cc1ccc(S(=O)(=O)Nc2ccc(N3CCN(C)CC3)nc2)cc1 | 1 | -1 | 0 | 0 | 0 | 2 | . | .
Cc1cc(Nc2cccc([N+](=O)[O-])c2)c2ccccc2n1 | -2 | -2 | 0 | -1 | -2 | 2 | . | .
CCOc1ccc(NC(=O)CSc2nc3cccnc3n2CCOC)cc1 | 1 | -1 | -2 | -1 | 1 | -3 | . | .
COC(=O)C(Cc1ccc(O)cc1)N1Cc2ccccc2C1=O (configuration not stated) | 10 | -1 | 1 | 0 | 3 | 9.1* | 6 | 9.3*
COc1ccc(C(=O)Nc2nnc(SCC(=O)NCC3CCCO3)s2)cc1OC (configuration not stated) | 3 | -1 | 1 | -1 | -1 | 0 | . | .
Cc1cccc(NC(=O)/C(C#N)=C/c2ccccc2O)n1 | 8 | 1 | 1 | 1 | 5 | 12* | 5 | 6.7*
CC(C)c1ccc(N(C(=O)c2ccco2)C(C(=O)NC2CCCC2)c2ccncc2)cc1 (configuration not stated) | 10* | 0 | 1 | 1 | 4 | 8.0* | 3 | 3
CC1CCCN(c2nc3ccccc3nc2C(C#N)S(=O)(=O)c2ccccc2)C1 (configuration not stated) | 0 | -1 | 1 | 0 | -1 | 1 | . | .
CCN(CC(=O)Nc1c(F)cccc1F)C(=O)c1ccccc1F | -1 | -2 | 0 | 2 | 0 | -1 | . | .
Cc1ccc(Nc2nc(N)nc(CC#N)n2)cc1 | 4 | -1 | 1 | 2 | 3 | 12* | 8 | 6.6*
Cc1ccc([N+](=O)[O-])cc1-c1ccc(/C=C(\C#N)c2[nH]nc(N)c2C#N)o1 | 3 | -1 | 0 | 0 | 0 | 9.5* | 1 | 12*
Cc1onc(-c2ccccc2Cl)c1C(=O)N1CCN(c2cccc(Cl)c2)CC1 | -2 | -1 | 1 | -3 | -1 | -3 | . | .
CCc1nc(N[C@@H](Cc2c[nH]c3ccccc23)C(=O)O)c2oc3ccccc3c2n1 | 3 | 0 | 0 | 0 | 3 | -3 | . | .
CCCOc1ccc(-c2nnc(N)s2)cc1 | 8 | -1 | 2 | 2 | 3 | 9.6* | 11* | 8.0*
COc1ccc(N2CCN(C(=O)CN(C)S(=O)(=O)c3cnc[nH]3)CC2)cc1 | -3 | 0 | -1 | 7.1* | 0 | 10* | -3 | 0
O=C(NCc1cccs1)c1ccc([N+](=O)[O-])cc1Cl | 2 | -1 | 1 | 0 | -2 | 13* | 2 | 2
SMILES | hgDAF-12 ag | ssDAF12 agonist | DAX1 inh-1 | DAX1 inh-2 | hcDAF-12 act | SMARCA2 activ | SMARCA2 act conf | GAL4-VP16 Luc
CCn1c(SCC(=O)Nc2nccs2)nnc1-c1ccccn1 | -3 | -1 | -2 | 1 | -2 | 3 | . | .
CCOC(=O)C1CCN(C(=O)c2ccco2)CC1 | 2 | -1 | 0 | 0 | -2 | 0 | . | .
CC1CCCN(C2(O)C(=O)Nc3ccc(Br)cc32)C1 (configuration not stated) | 4 | -1 | 0 | -1 | -2 | 1 | . | .
Cc1c2n(c3ccccc13)CCC2=O | 1 | -1 | 0 | -1 | 0 | 2 | . | .
OCC1OC(n2ccc3c(SCc4ccccc4)ncnc32)C(O)C1O (configuration not stated) | 13* | -1 | 3 | 3 | 2 | 9.4* | 8 | 9.6*
OCC1OC(n2cnc3c(SCc4ccccc4)ncnc32)C(O)C1O (configuration not stated) | 0 | -1 | 1 | 1 | 0 | 8.7* | 13* | 1
CN(CC(=O)NCc1ccncc1)S(=O)(=O)c1cc(Cl)ccc1Cl | 2 | -1 | 0 | 0 | 0 | -4 | . | .
CCC(CC)C(=O)Nc1nnc(S(=O)(=O)N2CCc3ccccc32)s1 | 0 | -1 | 0 | 0 | -2 | -5 | . | .
CCOC(=O)Nc1ccc2c(C)cc(=O)oc2c1 | 11* | -1 | 1 | 0 | 2 | 11* | 2 | 8.7*
O=C(N/N=C/C=C\c1ccccc1[N+](=O)[O-])c1ccco1 | 2 | 0 | 1 | 3 | 1 | 2 | . | .
CCCc1cc2c(=O)c(-c3ccccn3)coc2cc1OC | 3 | -1 | 1 | 1 | 0 | 11* | 18* | 6.2*
O=[N+]([O-])c1cccc(-c2ccc(C(=S)N3CCN(c4ccc(F)cc4)CC3)o2)c1 | 2 | -1 | 0 | 0 | 0 | 9.1* | 0 | -1
Clc1ccc(Nc2nc(C3CC3)cs2)cc1 | 6 | 0 | 2 | 0 | 2 | 8.2* | 5 | 7.1*
c1ccc(CSc2nnc(-c3cccs3)o2)cc1 | 9 | 0 | 2 | 3 | 2 | 0 | . | .
C[C@@H]1ON(C)[C@H]2C[C@H]3c4cc(Nc5ccccc5)ccc4CCN3C[C@@H]12 | -1 | -1 | 0 | . | -2 | -2 | . | .
CC(CN1C(C)CCCC1C)OC(=O)c1ccccc1Br (configuration not stated) | 0 | -1 | 1 | 0 | -2 | 8.4* | 2 | 0
Nc1ccc(S(=O)(=O)NC2(C(F)(F)F)NC(=O)N(Cc3ccccc3)C2=O)cc1 (configuration not stated) | 0 | 0 | 0 | 2 | -1 | 8.0* | -5 | 0
Cc1c(OCc2nn[nH]n2)ccc2c(-c3ccccc3)cc(=O)oc12 | -2 | -1 | 0 | 3 | -1 | 2 | . | .
